Mtb betalactam = beta-lactam sensitization of Mtb H37Rv. M. tuberculosis H37Rv growth with meropenem, percent inhibition. inhibition, % at 25 µM. 330,000 tested, 0.27% active. AID 434955; call rule not given here;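 note: growth measured after seven days incubation then overnight dye step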
VHR inh abs = blocks human VHR1 dual specificity phosphatase; 290,000 tested, 0.52% active; recombinant VHR phosphatase, pNPP absorbance; inhibition, % at 13.3 µM; AID 1654; in the data active = inhibition above about 50%
Target sequence (P51452 whole entry, looked up): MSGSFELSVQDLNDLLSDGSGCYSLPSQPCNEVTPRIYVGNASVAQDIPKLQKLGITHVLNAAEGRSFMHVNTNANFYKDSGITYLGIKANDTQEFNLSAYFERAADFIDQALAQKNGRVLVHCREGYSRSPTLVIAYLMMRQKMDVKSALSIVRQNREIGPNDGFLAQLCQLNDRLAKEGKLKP
GDH-TPI inh = GDH-TPI coupled enzyme inhibition counter-screen. GDH-TPI coupled enzyme counterscreen, NADH absorbance. inhibition, % at 4.8 µM. 360,000 tested, 1.2% active. AID 588335; in the data active = inhibition above about 30%
Mtb hypoxia inh = reduces hypoxia-regulated biosensor signal in M. tuberculosis. fluorescence inhibition, % (concentration not given with the values). M. tuberculosis hypoxia-regulated fluorescent reporter, fluorescence. 300,000 tested, 0.1% active; in the data active = fluorescence inhibition mostly above about 23%, no sharp cut-off; inactive = mostly below about 17%
FBA Mtb inh = inhibits M. tuberculosis FBA enzyme. AID 588726. inhibition, % at 1 µM. 360,000 tested, 2.3% active. P9WQA3. purified M. tuberculosis FBA, fluorescence read-out; in the data active = inhibition above about 27%
Target sequence (P9WQA3 whole entry, looked up): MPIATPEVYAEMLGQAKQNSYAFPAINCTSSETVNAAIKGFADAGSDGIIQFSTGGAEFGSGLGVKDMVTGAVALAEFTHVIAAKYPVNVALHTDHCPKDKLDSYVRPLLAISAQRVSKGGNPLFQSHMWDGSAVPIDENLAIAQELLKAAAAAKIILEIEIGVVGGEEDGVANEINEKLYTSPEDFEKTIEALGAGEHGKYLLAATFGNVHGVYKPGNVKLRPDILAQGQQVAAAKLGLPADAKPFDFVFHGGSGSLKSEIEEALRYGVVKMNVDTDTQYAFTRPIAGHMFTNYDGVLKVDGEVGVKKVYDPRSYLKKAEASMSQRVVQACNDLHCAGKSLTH
Each line names hits and unclear results; the compound was inactive in the other large screens. Sampled rows, rich in hits. Any-hit rate of the full collection: about 3.6%.

COc1ccc(C(=O)C2CCCN(Cc3cnc(C)s3)C2)cc1OC (configuration not stated)	none
Cc1coc2c1c(C)cc1oc(=O)c(Cc3ccccc3)c(C)c12	none
O=C(O)c1ccc(C=NN2CCN(c3ccccc3)CC2)cc1	none (no result: Mtb betalactam, VHR inh abs, GDH-TPI inh, FBA Mtb inh)
CC(=O)c1ccc(-c2cccc3nccn23)cc1	none (no result: Mtb betalactam, VHR inh abs, Mtb hypoxia inh)
O=c1sc(/C=N/Nc2ccccc2)c(Cl)n1Cc1ccccc1	GDH-TPI inh 86.2 (no result: Mtb hypoxia inh)
CC(C)C(=O)Nc1ccccc1C(=O)NN=Cc1ccc([N+](=O)[O-])cc1	none (no result: Mtb betalactam, VHR inh abs, GDH-TPI inh, FBA Mtb inh)
CCCC1CCCO[C@@](C(=O)NCCN2CCOCC2)(C(F)(F)F)C1 (some centres not stated)	none (no result: Mtb betalactam, VHR inh abs, GDH-TPI inh, FBA Mtb inh)
Oc1ccccc1C=NNC(=S)NN=Cc1ccccc1O	GDH-TPI inh 45 (no result: Mtb betalactam, VHR inh abs)
Cc1ccc(N(CC(=O)Nc2ccc(-c3nc4ccc(C)cc4s3)cc2)S(C)(=O)=O)cc1	GDH-TPI inh 37.5 (no result: Mtb hypoxia inh)
CC(=NO)C(C)(C)Nc1cccc(Br)c1	none (no result: Mtb betalactam, VHR inh abs, GDH-TPI inh, FBA Mtb inh)
CCOC(=O)c1sc(/N=C/N(C)C)nc1C	GDH-TPI inh 31.5 (no result: Mtb hypoxia inh)
Nc1nc2nccc(-c3ccc(Cl)cc3)n2n1	GDH-TPI inh 33.9, FBA Mtb inh active (no result: Mtb hypoxia inh)
CCN1CCSc2ccc(C(=O)Nc3ccc(NC(C)=O)cc3)cc21	none
CCC1(C)Cc2ccccc2-c2nc(NCCCO)n(C)c(=O)c21 (configuration not stated)	FBA Mtb inh 163
Cc1nc(Cl)cc(N/N=C/c2ccc(O)cc2O)n1	GDH-TPI inh 59.4 (no result: Mtb hypoxia inh)
O=C(CCN1CCCO1)N1CCCC(N2CCN(c3ccccc3F)CC2)C1 (configuration not stated)	none
Cc1ccc(CNc2cnccn2)cc1	FBA Mtb inh 74
COc1ccc(C=NNC(=O)Nc2cccc3nsnc23)cc1	none (no result: Mtb betalactam, VHR inh abs, GDH-TPI inh, FBA Mtb inh)
CC1(C)CC(=NO)c2cc3c(nc2C1)CCCC3	none (no result: Mtb betalactam, VHR inh abs, GDH-TPI inh, FBA Mtb inh)
Cc1cnc(C)c(N2CCC(C(=O)NCc3ccco3)CC2)n1	none (no result: Mtb hypoxia inh)
CSc1ccccc1NC(=O)CON=C(C)c1cc2ccccc2o1	none (no result: Mtb betalactam, VHR inh abs, GDH-TPI inh, FBA Mtb inh)
Cc1cc2c(cc1C)NC(c1cccnc1)C1=C(CC(C)(C)CC1=O)N2 (configuration not stated)	GDH-TPI inh 32.9
C/C(=N/NC(=O)c1ccccn1)c1ccc(O)cc1	GDH-TPI inh 32.5 (no result: Mtb hypoxia inh)
COc1ccccc1-c1c(C)oc2c(CN3CCOCC3)c(O)ccc2c1=O	FBA Mtb inh active
COc1ccc(/C=N/NC(=O)c2cc(-c3cccn3C)n[nH]2)cc1OC	none (no result: Mtb hypoxia inh)
CNc1nc(-c2ccccc2)cc(C)c1S(C)(=O)=O	FBA Mtb inh active (no result: Mtb hypoxia inh)
CC(CC(O)C1OC1(C)C)C1=C2CC(O)C3[C@@]4(C)CCC(=O)C(C)(C)C4CC[C@]3(C)[C@@]2(C)CC1 (some centres not stated)	none (no result: Mtb betalactam, VHR inh abs, GDH-TPI inh, FBA Mtb inh)
COC(=O)c1ccc(/C=N\N2CCN(c3ccccc3)CC2)cc1	VHR inh abs 51 (no result: Mtb hypoxia inh)
Nc1nc(NCc2ccccc2)nc(NCCO)c1[N+](=O)[O-]	GDH-TPI inh 31.7
NS(=O)(=O)c1ccc(N2N=C(c3ccccc3)CC2c2cccc(Br)c2)cc1 (configuration not stated)	FBA Mtb inh active (no result: Mtb betalactam, VHR inh abs)
CCC(=NNC(=O)CNc1ccc(Cl)cc1C)c1ccccc1	none (no result: Mtb betalactam, VHR inh abs, GDH-TPI inh, FBA Mtb inh)
Cc1c(C)c2ccc(OCc3ccc(C(=O)O)o3)c(C)c2oc1=O	FBA Mtb inh 131
CC(=NO)C(C)/[N+]([O-])=C/c1nc(C)c(C)n1O (configuration not stated)	none (no result: Mtb betalactam, VHR inh abs, GDH-TPI inh, FBA Mtb inh)
N#Cc1ccc(-c2cccc3nccn23)cc1	FBA Mtb inh 177.9 (no result: Mtb betalactam, VHR inh abs, Mtb hypoxia inh)
CC1CCCCN1Cc1ccc(N)cc1 (configuration not stated)	none
CCN(CC)CCNc1ncnc2c1sc1nc(N3CCOCC3)c3c(c12)CCCC3	GDH-TPI inh 35
Cc1nn(Cc2c(F)cccc2Cl)c(C)c1NC(=O)C1CC1	VHR inh abs 51
CC(C)CC(NC(N)=O)C(=O)Nc1ccc(Cl)c(Cl)c1 (configuration not stated)	VHR inh abs 51
Cn1c(C(=O)N2CCC3(CC2)OCCO3)cc2c(=O)n(C)c3ccccc3c21	none
Cc1ccc(Nc2nc(CSc3nnc(-c4ccncc4)n3C)cs2)cc1	VHR inh abs 58
CCOc1ccccc1-c1c2cc(O)c(=O)cc-2oc2cc(O)c(O)cc12	Mtb hypoxia inh 36.9 (no result: Mtb betalactam)
CC(=O)c1ccc(NC(=O)C2=CC(c3ccc4c(c3)OCO4)=NS(=O)(=O)N2C)cc1	VHR inh abs 56.3
Cc1ccc2nc(-c3ccc(NC(=O)C(C)Sc4nncs4)cc3)sc2c1 (configuration not stated)	GDH-TPI inh 33.8 (no result: VHR inh abs)
COC(=O)c1cccc(Cn2c(Cl)c(C=NNC(=O)c3ccco3)sc2=O)c1	none (no result: Mtb betalactam, VHR inh abs, GDH-TPI inh, FBA Mtb inh)
Nc1nnc(CC(=O)NN=Cc2ccc(-c3ccc(F)cc3)o2)s1	none (no result: Mtb betalactam, VHR inh abs, GDH-TPI inh, FBA Mtb inh)
COP(=O)(OC)c1nc(-c2cccc3ccccc23)oc1NCc1ccccc1	FBA Mtb inh 192
CCN(CC)c1ccc(/C=N/n2c(-c3ccccc3Br)n[nH]c2=S)cc1	GDH-TPI inh 38 (no result: Mtb hypoxia inh)
CCC1(C)Cc2ccccc2-c2nc3n(c(=O)c21)CCCCC3 (configuration not stated)	none
CC(C)(Cl)C1Cc2cc3ccc(=O)oc3cc2O1 (configuration not stated)	FBA Mtb inh 166.9
COc1cc(C=NNC(=O)C(=O)Nc2cccc(Cl)c2)cc(OC)c1O	GDH-TPI inh 38.9 (no result: Mtb betalactam, VHR inh abs, Mtb hypoxia inh)
N#Cc1ccc(C(=O)OCC(=O)N2CCN(C(=O)c3ccco3)CC2)cc1	none (no result: VHR inh abs)
CCOC(=O)C1=C(C)NC(SC)=C(C#N)C1CC(C)C (configuration not stated)	GDH-TPI inh 32.4
S=C(NN=Cc1ccc2ncccc2c1)Nc1cccnc1	none (no result: Mtb betalactam, VHR inh abs, GDH-TPI inh, FBA Mtb inh)
COC(=O)c1ccc(C2Nc3ccccc3NC3=C2C(=O)CC(C)(C)C3)cc1 (configuration not stated)	none
O=C(N/N=C/c1cccc([N+](=O)[O-])c1)c1ccc(Br)cc1	VHR inh abs 57 (no result: Mtb hypoxia inh)
O=C(Cn1cc(C(F)(F)F)ccc1=O)NN=Cc1ccc(Cl)cc1	none (no result: Mtb betalactam, VHR inh abs, GDH-TPI inh, FBA Mtb inh)
OCCC1CC(O)C(O)[C@@]2(Cc3ccccc3CCO2)O1 (some centres not stated)	none (no result: Mtb betalactam, VHR inh abs, GDH-TPI inh, FBA Mtb inh)
CC(C)CC(=O)OC(C)(C)C1Cc2c(ccc3ccc(=O)oc23)O1 (configuration not stated)	none (no result: Mtb betalactam, VHR inh abs, GDH-TPI inh, FBA Mtb inh)
COc1cc(C=NNC(=O)c2ccc(-c3ccccc3)cc2)cc(OC)c1OC(C)=O	none (no result: Mtb betalactam, VHR inh abs, GDH-TPI inh, FBA Mtb inh)
O=C(CN1c2cccc3cccc(c23)S1(=O)=O)N1CCOCC1	none
COc1cc2cc(Oc3ccc4ccc(=O)oc4c3)c(=O)oc2cc1O[C@@H]1O[C@H](CO)[C@@H](O)[C@H](O)[C@H]1O	none (no result: VHR inh abs, Mtb hypoxia inh)
Cc1cccc(/C=N\Nc2cn[nH]c(=O)c2Cl)c1	GDH-TPI inh 44 (no result: Mtb hypoxia inh)
COc1ccc(-c2ccc3c(c2)c(C#Cc2ccsc2)c(-c2cc(OC)cc(OC)c2)n3C)cc1	none (no result: VHR inh abs)
COc1ccccc1-c1coc2c(CN3CCCCC3C)c(O)ccc2c1=O (configuration not stated)	FBA Mtb inh 135

Bioassay records: PubChem, several laboratories
